# Screens from PubChem.
# Compounds with a hit are over-represented: about 27% of the library has one in this group of screens.
# CYP2C9 inh = blockers of cytochrome P450 2C9 activity – biochemical, luminescence, ADME assay, primary screen | CYP2C9 Supersomes, luciferin-H conversion | inhibition, % at 5 µM | 20% of 96,000 active | AID 777, 2007;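 active means blocking of liver enzyme CYP2C9 beyond about 50% at 5 µM, limit read from the data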
# CYP2C19 inh = blockers of cytochrome P450 2C19 activity – biochemical, luminescence, ADME assay, primary screen; P33261; CYP2C19 Supersomes, luciferin-H EGE luminescence, 30 min; inhibition, % at 5 µM; 21% of 96,000 active;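 active means CYP2C19 inhibition above a set limit at 5 µM in the primary screen, cut at about 50% in these data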;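 further: plate controls were negative control wells for no effect and 2.5 mM tranylcypromine positive control for full effect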
# Cav32 inh = Cav3.2 calcium influx blockers – cell-based, Fluo-4 calcium fluorescence, FDSS, MLSMR library, primary screen; B-score at 10 µM; 4% of 100,000 active; Voltage-dependent T-type calcium channel subunit alpha-1H (Homo sapiens), O95180; Cav3.2-expressing cells; stronger effect = lower value;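 active means single-dose well whose peak fluorescence ratio is a statistical outlier from its plate by either plate-standardised score or position-corrected B-score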
# CYP2C19 activ = human CYP2C19 activators, primary screen, biochemical, luminescence. Cytochrome P450 2C19 (Homo sapiens), P33261. recombinant CYP2C19, luciferin-H EGE luminescence; stronger effect = higher value; 0 = fully inhibited enzyme, 1 = untreated enzyme. AID 1025, 2008. 96,000 tested, under 10 active. activation factor at 5 µM;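 active means activation factor of at least 2 at 5 µM in the primary screen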;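 further: 0 = wells with 2.5 mM tranylcypromine and 1 = vehicle-only wells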
# CYP2C9 activ = human CYP2C9 activators, primary screen, biochemical, luminescence. recombinant CYP2C9, luciferin-H conversion; stronger effect = higher value; factor 1 = untreated enzyme, 0 = blocked. AID 1024, 2008. 1.4% of 96,000 active. Cytochrome P450 2C9 (Homo sapiens), P11712. activation factor at 5 µM;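 active means activation factor of 2 or more for CYP2C9 at a 5 µM dose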;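 further: 0 = sulfaphenazole-blocked wells and 1 = vehicle-only wells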
# Numbers without * were called inactive; / = no result given.
SMILES,CYP2C9 inh,CYP2C19 inh,Cav32 inh,CYP2C19 activ,CYP2C9 activ
O=C(Cn1cnc2c(nnn2Cc2ccc(Cl)cc2)c1=O)N1CCN(c2ccccc2)CC1,/,/,-4.42*,/,/
COc1ccc(Cl)cc1N1C(=O)C2CCCN2C1c1ccc(F)c(F)c1 (stereo not drawn),-47.4,45.2,-0.95,0.5,1.5
Cc1ccc(C(=O)NC(N2CCCC2)C(Cl)(Cl)Cl)cc1 (stereo not drawn),12.5,69.0*,0.0904,0.3,0.9
O=C(Nc1ccc(Cl)c(C(F)(F)F)c1)NC1CC2CCCC(C1)N2C1CC1 (stereo not drawn),/,/,-3.97,/,/
O=[N+]([O-])c1cc(Br)c(O)c(/C=N/Nc2nnnn2-c2cccc3ccccc23)c1,100.1*,90.6*,-9.26*,0.1,0
CCNc1nc(NCC)nc(Oc2ccc(OCC)nn2)n1,-7.6,-8.8,0.444,1.1,1.1
CN(C)c1ccc(C(c2nnnn2CCOC(=O)Nc2ccc(Cl)cc2)N2CCOCC2)cc1 (stereo not drawn),87.4*,93.2*,-4.12*,0.1,0.1
CS(=O)(=O)c1nc2ccccc2n1Cc1ccccc1,10.6,44.6,-0.157,0.6,0.9
Cc1cc(-c2ccccc2)nc(=O)[nH]1,2.5,4.4,0.44,1,1
COc1ccc(-c2oc(NC(C)=O)c(C#N)c2-c2ccc(OC)cc2)cc1,72.2*,57.4*,-0.722,0.4,0.3
N#C[C@H]1[C@H](c2ccccc2)[C@](C#N)(C(=O)c2ccccc2)[C@@H]2C=Cc3ccccc3N21,32.7,20.1,/,0.8,0.7
CCOc1cccc(C(=O)Nc2ccccc2OC(F)F)c1,32.8,56.4*,-0.435,0.4,0.7
CCN1CCN(Cc2c(C)[nH]c3ccc(OC)cc3c2=O)CC1,-9.7,8.2,/,0.9,1.1
Cc1ccc(S(=O)(=O)NCC(=O)N(CC(=O)NC2CCCCC2)CC2CCCO2)cc1 (stereo not drawn),13.9,7.9,0.468,0.9,0.9
Nn1c(SCC(=O)NCCC2=CCCCC2)nnc1C(F)(F)F,23.0,48.8,0.278,0.5,0.8
Cc1snc(S(=O)(=O)/C(C#N)=N\Nc2ccccc2)c1C#N,92.1*,30.3,0.388,0.7,0.1
COc1cc(S(=O)(=O)NCc2ccc3c(c2)OCO3)ccc1Cl,30.2,99.5*,-1.34,0,0.7
Cc1cccnc1NC(=O)C1CCN(S(=O)(=O)c2cccs2)CC1,11.3,-5.9,0.995,1.1,0.9
CCCS(=O)(=O)N1CCN(C(=O)c2cc(OC)cc(OC)c2)CC1,10.6,70.8*,0.362,0.3,0.9
CCOC(=O)c1c(C(=O)OCC)c(C)n(N2C(=O)CSC2=S)c1C,53.0*,43.7,-1.59,0.6,0.5
CCN(CC)C(=O)CSc1nnc(CCNC(=O)OC(C)(C)C)o1,-4.0,28.1,-0.0514,0.7,1
COc1ccc(NC(=O)c2cccc(OC(F)F)c2)cc1Cl,-13.3,68.6*,-0.443,0.3,1.1
COC(=O)CN(n1cnnc1)S(=O)(=O)c1ccccc1,-21.9,-0.3,0.0695,1,1.2
CCOc1cccc(CN2CCN(c3cccc(C(F)(F)F)c3)CC2)c1O,64.6*,93.4*,-0.348,0.1,0.4
CCCCCCCC(=O)Nc1ccc(C(=O)N/N=C/c2cccc([N+](=O)[O-])c2)cc1,12.1,-4.9,-0.289,1,0.9
SMILES,CYP2C9 inh,CYP2C19 inh,Cav32 inh,CYP2C19 activ,CYP2C9 activ
Cc1cccc(C(=O)N(C)c2nnc(-c3ccncc3)s2)c1,/,/,1.21,/,/
Cc1ccc(S(=O)(=O)c2c(C)cc(C)nc2Cl)cc1,-70.5,94.3*,0.198,0.1,1.7
CCOC(=O)c1c(NS(C)(=O)=O)sc2c1CCC(C)C2 (stereo not drawn),57.1*,30.8,-10.2*,0.7,0.4
COc1ccc(C)cc1-n1nnnc1SCC(=O)Nc1cc(C)on1,/,/,0.284,/,/
CCC(CC)C(=O)Nc1ccc(Sc2ccc([N+](=O)[O-])cc2)cc1,0.6,12.9,-5.12*,0.9,1
CCN(CC)c1ccc2cc(C(N)=O)c(=O)oc2c1,/,/,-1.65,/,/
C/C(=C(\C#N)C(=O)NC1CCCCC1)N(C)C,0.0,21.8,0.166,0.8,1
